7 molecules from PubChem BioAssay (NCI) can be followed below.

This is part of a sample that, as a whole, favours compounds with a hit. Of some 83,000 tested, about 20% had one in any assay.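 Step 1: grow cells in 96-well plates. Step 2: add test compound at a single concentration. Step 3: incubate 48 h. Step 4: record percent growth.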 Values without a mark were called inactive. Active and inactive are the calls of the source. How the source made its calls: active means growth percent below 10; inactive means the rest.

Some test systems named below: NCI-H23 lung; NCI-H226 lung; NCI-H322M lung; HOP-62 NSCLC; NCI-H460 lung; NCI-H522 lung; A549/ATCC NSCLC; 786-0 renal; COLO 205 colon; DU-145 prostate; K-562 leukemia; MALME-3M melanoma; MDA-MB-231 breast; RXF 393 renal; SF-268 CNS; SF-295 CNS; SF-539 CNS; UACC-257 melanoma; M14 melanoma; HOP-92 NSCLC.
What all share (experiment): NCI-60 one-dose screen, 48 h (100 = growth as untreated, 0 = no growth, -100 = all killed)
Holding throughout (conditions): 10 µM unless noted

As for `CCn1cc(CNc2ccc(C(=O)Nc3cc4cc(OC)c(OC)cc4c(C)n3)cc2)c(C)n1`, the growth in the experiment on NCI-H23 lung is 9.61% (active); with NCI-H226 lung, 20.5%; in the experiment with NCI-H322M lung, 85.1%; with HOP-62 NSCLC, 12.8%; in the experiment with NCI-H460 lung, 58.1%; with NCI-H522 lung it was -10.1% (active). The growth was 29.5% with A549/ATCC NSCLC; 70.9% in the experiment on 786-0 renal; 28.9% with COLO 205 colon; 56.3% with DU-145 prostate; 15.6% in the experiment with K-562 leukemia; 25.2% in the experiment with MALME-3M melanoma. The growth with MDA-MB-231 breast was 74.7%; in the experiment on RXF 393 renal, 90.9%; with SF-268 CNS, 48.6%; with SF-295 CNS, 30.4%; in the experiment with SF-539 CNS, 75.5%; with UACC-257 melanoma, 48.1%. Moreover, the growth in the experiment with M14 melanoma was 22.1%.

On to `CC1(C)CCC(S(=O)(=O)c2ccc3c(c2)/C(=N\O)c2cc(S(=O)(=O)N4CCN(c5ccc(F)cc5O)CC4)ccc2-3)CC1`, for which the growth in the experiment on NCI-H23 lung was -76.8% (active); with NCI-H226 lung it was -57% (active); in the experiment on HOP-62 NSCLC it was -88.1% (active); in the experiment with NCI-H460 lung, -78% (active); in the experiment on HOP-92 NSCLC, -50.4% (active); in the experiment on NCI-H522 lung, -82.6% (active). Also, the growth in the experiment with A549/ATCC NSCLC is -92.9% (active); with 786-0 renal, -89.9% (active); in the experiment with COLO 205 colon it was -88.8% (active); in the experiment on DU-145 prostate, -46% (active); with K-562 leukemia, -78.4% (active); with MALME-3M melanoma it was -70.5% (active). The growth was -63.7% (active) in the experiment with MDA-MB-231 breast; -90% (active) in the experiment on RXF 393 renal; -54.4% (active) with SF-268 CNS; -57.1% (active) in the experiment on SF-295 CNS; -88.2% (active) with SF-539 CNS; -80.6% (active) in the experiment with UACC-257 melanoma. Also, the growth in the experiment with M14 melanoma is -81.9% (active).

On to `C[C@@H]1CC[C@@]2(OC1)O[C@H]1C[C@H]3[C@@H]4CC=C5C[C@@H](O[C@@H]6O[C@H](CO)[C@@H](O[C@@H]7O[C@@H](CO)[C@H](O)[C@H]7O)[C@H](O)[C@H]6O[C@@H]6O[C@@H](C)[C@H](O)[C@@H](O)[C@H]6O)CC[C@]5(C)[C@H]4CC[C@]3(C)[C@H]1[C@@H]2C`, for which the growth with NCI-H23 lung is -95.5% (active); in the experiment on NCI-H226 lung, -51.8% (active); in the experiment with NCI-H322M lung it was -87.7% (active); in the experiment with HOP-62 NSCLC it was 6.56% (active); in the experiment with NCI-H460 lung, -93.7% (active); in the experiment on NCI-H522 lung, -41.4% (active). Also, the growth is -96.8% (active) in the experiment on A549/ATCC NSCLC; -89.6% (active) in the experiment on 786-0 renal; -89.9% (active) in the experiment on COLO 205 colon; -95.2% (active) with DU-145 prostate; -1.01% (active) in the experiment with K-562 leukemia; -91.6% (active) in the experiment on MALME-3M melanoma. The growth was -95.3% (active) in the experiment with MDA-MB-231 breast; -95% (active) in the experiment with RXF 393 renal; -54.8% (active) in the experiment with SF-268 CNS; -91.7% (active) in the experiment with SF-295 CNS; -99.2% (active) in the experiment with SF-539 CNS; -94% (active) in the experiment with UACC-257 melanoma. The growth with M14 melanoma was -92.6% (active).

Consider `COCCCOc1cc(C[C@@H](C[C@H](N)[C@@H](O)C[C@H](C(=O)NCC(C)(C)C(N)=O)C(C)C)C(C)C)ccc1OC`, for which the growth in the experiment on NCI-H23 lung was 99.4%; in the experiment with NCI-H226 lung it was 102%; in the experiment with NCI-H322M lung it was 114%; in the experiment with HOP-62 NSCLC, 114%; in the experiment on NCI-H460 lung it was 112%; in the experiment with NCI-H522 lung, 101%. Also, the growth in the experiment on A549/ATCC NSCLC was 103%; in the experiment on 786-0 renal, 103%; with COLO 205 colon, 112%; in the experiment with DU-145 prostate it was 124%; in the experiment with K-562 leukemia, 103%; with MALME-3M melanoma, 109%. Besides, the growth was 102% with MDA-MB-231 breast; 104% in the experiment with RXF 393 renal; 117% in the experiment with SF-268 CNS; 93% in the experiment on SF-295 CNS; 103% with SF-539 CNS; 104% with UACC-257 melanoma. The growth in the experiment with M14 melanoma was 109%.

Take `O[C@@H](c1cc(C(F)(F)F)nc2c(C(F)(F)F)cccc12)[C@H]1CCCCN1`: the growth was 81.5% in the experiment with NCI-H23 lung; 94.6% in the experiment on NCI-H226 lung; 71.5% in the experiment on NCI-H322M lung; 56.1% in the experiment with HOP-62 NSCLC; 35.6% in the experiment with NCI-H460 lung; 40% with NCI-H522 lung. In addition, the growth is 66% in the experiment on A549/ATCC NSCLC; 46.3% with 786-0 renal; 67.9% in the experiment on COLO 205 colon; 65.8% in the experiment with DU-145 prostate; 15.8% in the experiment with K-562 leukemia; 99% in the experiment with MALME-3M melanoma. Further, the growth is 14.5% in the experiment with MDA-MB-231 breast; 55.2% in the experiment with RXF 393 renal; 54.7% in the experiment with SF-268 CNS; 95.7% in the experiment on SF-295 CNS; 85.6% in the experiment with SF-539 CNS; 65.5% in the experiment with UACC-257 melanoma. Moreover, in the experiment with M14 melanoma, the growth was 71.6%.

Consider `Cn1c(=O)c2c(c3ccccc31)OC(N)=C(C#N)C21C(=O)c2ccccc2C1=O`, for which the growth was 87.5% with NCI-H23 lung; 81% with NCI-H226 lung; 80.3% in the experiment on HOP-62 NSCLC; 85% in the experiment on NCI-H460 lung; 92.8% with HOP-92 NSCLC; 95.9% in the experiment with NCI-H522 lung. The growth with A549/ATCC NSCLC was 95.7%; in the experiment with 786-0 renal it was 95.1%; in the experiment with COLO 205 colon it was 102%; in the experiment on DU-145 prostate, 107%; in the experiment on K-562 leukemia, 111%; with MALME-3M melanoma it was 86.5%. For the same molecule, the growth with MDA-MB-231 breast is 81.6%; in the experiment with RXF 393 renal, 91%; with SF-268 CNS it was 93%; in the experiment on SF-295 CNS it was 102%; with SF-539 CNS, 91.9%; with UACC-257 melanoma it was 108%. In the experiment on M14 melanoma, the growth was 87.2%.

Regarding `COc1ccc2nc3cc(Cl)ccc3c(NCCN)c2c1`, the growth with NCI-H23 lung was -33.6% (active); with NCI-H226 lung, 31.8%; in the experiment on HOP-62 NSCLC it was -85.8% (active); with NCI-H460 lung it was -71.4% (active); in the experiment on HOP-92 NSCLC it was 70.7%; with NCI-H522 lung it was -56.6% (active). Moreover, the growth in the experiment with A549/ATCC NSCLC is -84.5% (active); in the experiment on 786-0 renal it was -88.9% (active); with COLO 205 colon, -83.2% (active); in the experiment with DU-145 prostate, -94.1% (active); in the experiment with K-562 leukemia, -64.6% (active); in the experiment with MALME-3M melanoma it was -71% (active). Further, the growth was -71.6% (active) in the experiment with MDA-MB-231 breast; -85.9% (active) with RXF 393 renal; -53.7% (active) with SF-268 CNS; -92.3% (active) in the experiment on SF-295 CNS; -72% (active) in the experiment with SF-539 CNS; 101% with UACC-257 melanoma. Also, in the experiment with M14 melanoma, the growth was -74.7% (active).
